Some test systems named below: NCI-H23 lung; NCI-H226 lung; NCI-H322M lung; HOP-62 NSCLC; NCI-H460 lung; HOP-92 NSCLC; NCI-H522 lung; A549/ATCC NSCLC; 786-0 renal; COLO 205 colon; DU-145 prostate; K-562 leukemia; MALME-3M melanoma; MDA-MB-231 breast; RXF 393 renal; SF-268 CNS; SF-295 CNS; SF-539 CNS; UACC-257 melanoma; M14 melanoma.
Holding throughout (experiment): NCI-60 one-dose screen, 48 h (100 = growth as untreated, 0 = no growth, -100 = all killed)
Holding throughout (details): 10 µM unless noted

The structures appear in SMILES notation. About 83,000 compounds went through this panel and 20% of them were active in at least one assay; those are over-represented in the sample as a whole.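 For each line, cells grew in 96-well plates with the test compound present at a single concentration for 48 hours.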 A number with no mark means an inactive call. Active and inactive are the calls of the source. Rule for the calls: active = growth percent below 10; inactive = the rest.

In the case of `Cc1ccccc1C(=O)NN`, the growth is 104% in the assay on NCI-H23 lung; 113% with NCI-H226 lung; 90.6% with NCI-H322M lung; 93.3% in the assay with HOP-62 NSCLC; 115% in the assay on NCI-H460 lung; 80.6% with HOP-92 NSCLC. Also, the growth in the assay on NCI-H522 lung is 92%; with A549/ATCC NSCLC it was 89.2%; in the assay with 786-0 renal, 112%; in the assay on COLO 205 colon, 110%; in the assay with DU-145 prostate it was 120%; in the assay with K-562 leukemia, 104%. Further, the growth was 106% with MALME-3M melanoma; 126% in the assay on MDA-MB-231 breast; 118% in the assay on RXF 393 renal; 120% with SF-268 CNS; 106% with SF-295 CNS; 114% in the assay on SF-539 CNS. The growth is 103% with UACC-257 melanoma and 107% in the assay on M14 melanoma.
For `c1cc(-c2nnc(SSc3ncnc4nc[nH]c34)o2)ccn1`, the growth in the assay on NCI-H23 lung was 43%; in the assay on NCI-H226 lung, 53.5%; with NCI-H322M lung it was 55.9%; with HOP-62 NSCLC, 52.4%; with NCI-H460 lung, 48.4%; in the assay with HOP-92 NSCLC it was 52.9%. For the same compound, the growth was 6.68% (active) with NCI-H522 lung; 92.5% with A549/ATCC NSCLC; 13.8% in the assay on 786-0 renal; 67.7% in the assay on COLO 205 colon; 41.5% with DU-145 prostate; 17% in the assay with K-562 leukemia. The growth in the assay on MALME-3M melanoma is 103%; in the assay with MDA-MB-231 breast it was 20.6%; with RXF 393 renal, 61.8%; with SF-268 CNS, 35%; with SF-295 CNS, 21.9%; in the assay on SF-539 CNS it was 15.4%. The growth is 51.9% in the assay with UACC-257 melanoma and 7.94% (active) with M14 melanoma.
Consider `c1cc2nc(-c3cn[nH]c3)c3c(c2cc1-c1cn[nH]c1)C1CCC3C1` (stereo not given), for which the growth with NCI-H23 lung was 53%; in the assay on NCI-H226 lung, 39.5%; in the assay with NCI-H322M lung it was 75%; in the assay with HOP-62 NSCLC it was 47.8%; in the assay with NCI-H460 lung, 54%; in the assay with HOP-92 NSCLC, 28%. The growth with NCI-H522 lung was 75.1%; with A549/ATCC NSCLC, 74%; in the assay with 786-0 renal, 81.5%; in the assay on COLO 205 colon, 90.5%; with DU-145 prostate, 81.4%; in the assay with K-562 leukemia it was 65%. The growth with MALME-3M melanoma was 61.4%; in the assay with MDA-MB-231 breast it was 53%; in the assay with RXF 393 renal it was 15.3%; in the assay with SF-268 CNS it was 77%; with SF-295 CNS, 57.8%; in the assay with SF-539 CNS it was 66.7%. In addition, the growth was 83.9% in the assay on UACC-257 melanoma and 69.3% with M14 melanoma.
For `COC(=O)Nc1ccc(-c2nc(-c3cccc(OC)c3)c(-c3ccnc(Br)c3)[nH]2)cc1`, the growth is 67.7% in the assay on NCI-H23 lung; 59.1% with NCI-H226 lung; 62.2% with NCI-H322M lung; 59.4% in the assay with HOP-62 NSCLC; 61.2% with NCI-H460 lung; 62.8% in the assay on HOP-92 NSCLC. In addition, the growth was 57.9% in the assay with NCI-H522 lung; 54.4% in the assay with A549/ATCC NSCLC; 37.4% with 786-0 renal; 79.7% with COLO 205 colon; 81.4% in the assay on DU-145 prostate; 13.8% in the assay with K-562 leukemia. The growth in the assay on MALME-3M melanoma is 66.7%; in the assay on MDA-MB-231 breast, 65.3%; in the assay on RXF 393 renal it was -12.2% (active); in the assay with SF-268 CNS, 76%; with SF-295 CNS, 9.58% (active); with SF-539 CNS, 51.6%. The growth with UACC-257 melanoma is 71.7%; with M14 melanoma, 42.5%.
Turning to `CCCCNC(=O)Oc1ccc(/C(=C(\C)c2ccc(Cl)cc2)c2ccc(OCCN(CC)CC)cc2)cc1`, the growth in the assay on NCI-H23 lung was 85.6%; with NCI-H226 lung, 103%; in the assay with NCI-H322M lung, 87.9%; with HOP-62 NSCLC it was 74.3%; with NCI-H460 lung it was 72.6%; in the assay with HOP-92 NSCLC, 67.2%. Also, the growth with NCI-H522 lung was 98.4%; in the assay with A549/ATCC NSCLC, 61.6%; in the assay with 786-0 renal it was 59.2%; with COLO 205 colon, 63.3%; in the assay on DU-145 prostate it was 81.7%; with K-562 leukemia, 8.22% (active). In addition, the growth in the assay on MALME-3M melanoma is 65.1%; in the assay with MDA-MB-231 breast it was 70.2%; in the assay with RXF 393 renal, 79.4%; in the assay on SF-268 CNS, 65.5%; in the assay with SF-295 CNS, 85.2%; in the assay on SF-539 CNS, 71.7%. Also, the growth in the assay on UACC-257 melanoma is -1.69% (active); in the assay with M14 melanoma, 22.6%.
`Cc1nc2nc(SCC(=O)O)[nH]c2c(=O)[nH]1`: the growth in the assay on NCI-H23 lung is 98.8%; in the assay on NCI-H226 lung, 101%; with NCI-H322M lung it was 105%; with HOP-62 NSCLC, 96.7%; in the assay with NCI-H460 lung, 104%; in the assay on HOP-92 NSCLC it was 95.3%. Also, the growth in the assay with NCI-H522 lung was 78.6%; in the assay with A549/ATCC NSCLC, 86.6%; in the assay on 786-0 renal, 104%; in the assay with COLO 205 colon, 109%; with DU-145 prostate it was 113%; in the assay with K-562 leukemia, 94.9%. Further, the growth in the assay on MALME-3M melanoma is 112%; in the assay on MDA-MB-231 breast, 110%; in the assay with RXF 393 renal, 109%; with SF-268 CNS it was 108%; with SF-295 CNS, 97.9%; in the assay on SF-539 CNS, 97.6%. Moreover, the growth was 96.7% in the assay with UACC-257 melanoma and 102% in the assay with M14 melanoma.
As to `O=C(/C=C/c1sc(Cl)nc1Cl)c1ccccc1`, the growth with NCI-H23 lung was 95.2%; in the assay with NCI-H226 lung it was 99.7%; in the assay with NCI-H322M lung, 95%; with HOP-62 NSCLC it was 101%; in the assay on NCI-H460 lung, 102%; in the assay with HOP-92 NSCLC it was 94.3%. Also, the growth is 93% in the assay with NCI-H522 lung; 99.9% in the assay on A549/ATCC NSCLC; 97% in the assay with 786-0 renal; 87.4% in the assay with COLO 205 colon; 99.1% in the assay with DU-145 prostate; 10.8% in the assay on K-562 leukemia. Also, the growth in the assay on MALME-3M melanoma was 95.7%; in the assay on MDA-MB-231 breast, 98.7%; in the assay with RXF 393 renal, 99.7%; in the assay with SF-268 CNS, 104%; in the assay on SF-295 CNS it was 102%; in the assay with SF-539 CNS, 72.3%. In addition, the growth in the assay on UACC-257 melanoma was 94.9%; in the assay on M14 melanoma it was 79.8%.
As for `COc1ccc([C@H]2c3cc(OC)c(OC)cc3C=C(C=O)C2CO)cc1OC` (stereo not given in full), the growth in the assay with NCI-H23 lung was 62.8%; with NCI-H226 lung it was 80.8%; in the assay with NCI-H322M lung, 97.8%; in the assay with HOP-62 NSCLC, 62.1%; in the assay on NCI-H460 lung, 69.8%; in the assay on HOP-92 NSCLC, 36.8%. The growth in the assay on NCI-H522 lung is 32.1%; with A549/ATCC NSCLC it was 80.6%; in the assay with 786-0 renal, 45.7%; in the assay with COLO 205 colon, 45%; with DU-145 prostate it was 61.9%; in the assay with K-562 leukemia it was 20.1%. For the same compound, the growth is 68.2% in the assay with MALME-3M melanoma; 70.2% in the assay on MDA-MB-231 breast; -9.23% (active) in the assay on RXF 393 renal; 60.5% in the assay with SF-268 CNS; 12.7% in the assay with SF-295 CNS; 38% in the assay with SF-539 CNS. Moreover, the growth in the assay with UACC-257 melanoma is 39.7%; in the assay with M14 melanoma, 35.7%.

The record behind these values is PubChem BioAssay (NCI).
